# According to PubChem BioAssay (EPA / NIEHS):
# Values joined by “and” are separate entries in the source; they are usually repeats but may differ in a detail not shown here. Equal values may be shown once. Inconclusive results are not listed. The source holds several records for some structures; these can differ, active in one and inactive in another. Active and inactive are the calls of the source. How the source made its calls: active means hit-call score of the fitted dose curve at least 0.9, where 1 is the maximum; inconclusive means response in the unintended direction; inactive means score below 0.9.
# Test system: frog Estrogen Receptor (ESR2), gene 100174814
# Assay: ATG_frER2_XSP1: Attagene TRANS-FACTORIAL Multi-Species (XSP1) HepG2 Assay for frog Estrogen Receptor (ESR2) (AID 2283774)
# Summary of the method: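 HepG2, transient MRTU transfection (GAL4-UAS reporters, exogenous NR-Gal4 chimeras); 24 h compound exposure; 3 nM 6α-fluorotestosterone co-added; total RNA → RT-PCR → 6-FAM primer extension → HpaI → CE. Positive direction vs DMSO.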
row,Structure (SMILES),AC50
1,CC12CC1(C)C(=O)N(c1cc(Cl)cc(Cl)c1)C2=O (stereo unspecified),24.7 µM (active)
2,CC(C)(C)CC(C)(C)c1ccc(O)cc1,2.75 µM (active)
3,O=C1C2(Cl)C3(Cl)C4(Cl)C(Cl)(Cl)C5(Cl)C3(Cl)C1(Cl)C5(Cl)C24Cl (stereo unspecified),2.24 µM (active)
4,C[C@]12CCC(=O)C[C@@H]1CC[C@@H]1[C@@H]2CC[C@]2(C)[C@@H](O)CC[C@@H]12,1.31 µM (active)
5,CC1(C)CCC(Cc2ccc(Cl)cc2)C1(O)Cn1cncn1 (stereo unspecified),26.3 µM (active)
6,CC(C)(C)c1cc(O)ccc1O,22.4 µM (active)

# Test system: not listed separately
# Assay: ACEA_AR_agonist_AUC_viability: ACEA Biosciences xCELLigence Real-Time Cell Analysis on Androgen Receptor Agonism for Viability (AID 2283775);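 on AC50: viability read 80 hours after compound addition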
# Summary of the method: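 Viability endpoint from xCELLigence impedance in 22Rv1 prostate cells at 80 h. Eight-point series, 100 uM maximum final.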
Structure (SMILES),outcome,AC50
O=C(OC1CCCCC1)c1ccccc1C(=O)OC1CCCCC1,inactive,
CC(C)c1cccc(C(C)C)c1O,inactive,
CCOC(=O)Nc1cccc(OC(=O)Nc2ccccc2)c1,inactive,
CC1(C)Cc2cccc(O)c2O1,inactive,
NC(=O)O,inactive,
Oc1cccc2cccnc12,,22.3 µM (active) and 6.75 µM (active)
CCC(=O)C(CC(C)N(C)C)(c1ccccc1)c1ccccc1 (stereo unspecified),,22.3 µM (active)
Cc1ccccc1N,inactive,
O=C(Nc1ccc2[nH]ccc2c1)c1cc2cc(F)ccc2n1Cc1cccc(F)c1,,14.5 µM (active)
Fc1ccc(C2(Cn3cncn3)OC2c2ccccc2Cl)cc1 (stereo unspecified),inactive,
O=C(Cc1ccccc1)c1ccccc1,inactive,
CC(C)(c1ccc(OCC2CO2)cc1)c1ccc(OCC2CO2)cc1 (stereo unspecified),inactive,
O=C1C(Cl)=C(Cl)C(=O)c2ccccc21,inactive,
CCCCOCCOC(C)=O,inactive,
CC12CC1(C)C(=O)N(c1cc(Cl)cc(Cl)c1)C2=O (stereo unspecified),inactive,
CN(C)N=O,inactive,
CC(C)(C)CC(C)(C)c1ccc(O)cc1,,10.4 µM (active)
O=C1C2(Cl)C3(Cl)C4(Cl)C(Cl)(Cl)C5(Cl)C3(Cl)C1(Cl)C5(Cl)C24Cl (stereo unspecified),,7.07 µM (active)
[O-][Cl+2]([O-])O,inactive,
c1cc[c]([Hg][c]2ccccc2)cc1,,26.6 µM (active)

Structure (SMILES),outcome,AC50
CC(C)OC(=O)Nc1ccccc1,inactive,
CCCCCCCCc1ccc(O)cc1,,29.8 µM (active)
Oc1ccc(-c2ccccc2)cc1,inactive,
COc1cc(OC)nc(NC(=O)NS(=O)(=O)c2ncccc2C(=O)N(C)C)n1,,1.74 µM (active)
Cl/C=C\C[N+]12CN3CN(CN(C3)C1)C2,inactive,
CCC[CH2][Sn]([Cl])([Cl])[Cl],inactive,
COP(=O)(OC)OC,inactive,
CCC(C)(C)c1ccc(O)c(C(C)(C)CC)c1,inactive,
Cc1ccc(N)cc1Cl,inactive,
CC(C#N)CCC#N (stereo unspecified),inactive,
CCC1(c2ccc(N)cc2)CCC(=O)NC1=O (stereo unspecified),inactive,
O=C1CCCN1,inactive,
BrCCBr,inactive,
COP(=O)(OC)O/C(=C\Cl)c1cc(Cl)c(Cl)cc1Cl,inactive,
CC1(C)CCC(Cc2ccc(Cl)cc2)C1(O)Cn1cncn1 (stereo unspecified),inactive,
C[C@H]1CCCC(=O)CCC/C=C/c2cc(O)cc(O)c2C(=O)O1,inactive,30.3 µM (active)
CCOP(=S)(OCC)Oc1nc(Cl)c(Cl)cc1Cl,,83.9 µM (active)
CC(C)(C)c1cc(O)ccc1O,,90.9 µM (active)
CC(=O)C=C(C)C,inactive,
